# Assay results taken from PubChem BioAssay AID652054 (National Center for Advancing Translational Sciences (NCATS), 2013).
# Among all 360,000 compounds or so, about 9,100 (2.5%) were called active. Not shown: some 4% with an inconclusive outcome. The sample holds actives, similar compounds and a random draw of the others, so the mix is not that of the screen. Values without a mark were called inactive. Cut-off read from the data, not from the text of the source: active = max response below about -50%; inconclusive = no clear call, values can overlap the other calls; inactive = above that.
# Target: D(3) dopamine receptor (Homo sapiens) (UniProt P35462)
# Sequence (P35462 whole entry, looked up): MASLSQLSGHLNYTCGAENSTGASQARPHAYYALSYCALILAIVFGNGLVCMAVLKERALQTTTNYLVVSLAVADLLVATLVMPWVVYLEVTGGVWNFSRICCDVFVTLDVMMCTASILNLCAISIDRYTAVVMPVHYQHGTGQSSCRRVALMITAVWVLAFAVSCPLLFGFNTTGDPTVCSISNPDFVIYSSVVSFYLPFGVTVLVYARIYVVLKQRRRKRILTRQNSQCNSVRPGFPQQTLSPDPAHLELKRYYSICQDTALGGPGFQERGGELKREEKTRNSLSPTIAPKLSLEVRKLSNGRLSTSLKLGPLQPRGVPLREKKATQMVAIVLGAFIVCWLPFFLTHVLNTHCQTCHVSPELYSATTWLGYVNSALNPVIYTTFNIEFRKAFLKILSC
# Assay: qHTS of D3 Dopamine Receptor Antagonist: qHTS
# Settings: D3R cells, DiscoveRx beta-arrestin luminescence, antagonist mode; stronger effect = lower value
# How it was run: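 Cells expressing the human receptor were seeded at 1500 cells/well, incubated overnight at 37 degrees C in 5% CO2, then exposed to library compounds with dopamine controls for 90 minutes at 37 degrees C before luminescent detection.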
# % is set by controls: 0 for no effect and ±100 for the full control effect.
row,Compound,"max response, negative = inhibition"
1,CCc1nc2c(OCc3ccc(C(=O)OC)cc3)cccn2c1N(C)C(=O)C(C)C,-12.4%
2,O=C(Nc1ccc(Cl)cc1)c1csc([C@@H]2O[C@H](CO)[C@H](O)[C@H](O)[C@H]2O)n1,-15.5%
3,CC(C)Cn1cc(-c2cncc3nccn23)cn1,19.7%
4,CCCCN(Cc1ccccc1)C(=O)C1CCN(Cc2sccc2C)CC1,-66.6% (active)
5,O=C(NCCN1CCOCC1)c1ccc2c(c1)N(Cc1cccc(Cl)c1)C(=O)c1ccccc1S2(=O)=O,-29.4%
6,O=C1c2ccccc2C(=O)C1C(=O)C1CC1,4.87%
7,Cc1ccc(CN2CCN(c3ncccn3)CC2)c(C)c1,-14.2%
8,CC1(C)OC(=O)C2=C(C[C@@H](C3CC3)O[C@H]2c2ccc(Cl)cc2)O1,49.4%
9,S=c1[nH]nc(-c2ccc(Cl)cc2)n1CC1CCCO1 (stereo unspecified),-72% (active)
10,O=CN1CCN(C2CC(=O)N(c3ccc4c(c3)OCO4)C2=O)CC1 (stereo unspecified),-17.5%
11,Cc1cc([N+](=O)[O-])c(NC2CCCCC2)c([N+](=O)[O-])c1,-7.91%
12,CC(=O)N1C[C@@H](CO)[C@@H](N(C)C(=O)c2ccco2)C[C@H]1c1ccccc1,0%
13,Cc1[nH]c2ccccc2c1C(=O)c1cc([C@H](NC(=O)OC(C)(C)C)C(C)C)sc1N,17.9%
14,CCCS(=O)(=O)NC(=O)C1(C)CCN(C(=O)c2sccc2C)C1 (stereo unspecified),18.5%
15,COc1ccc(S(=O)(=O)N(C)C)cc1NC(=O)COC(=O)c1n[nH]c2ccccc12,16%
16,Cc1cc2cc3n(c2nn1)N=C(Cl)CC3,10.6%
17,COc1ccc(OC)c(NC(=O)c2cc(-c3cc(F)ccc3OCC3CCCO3)n[nH]2)c1 (stereo unspecified),8.86%
18,COc1cc2[nH]c(=O)n(Cc3ccc(C(=O)NC4CCN(Cc5ccccc5)CC4)cc3)c(=O)c2cc1OC,-79.7% (active)
19,Cc1cccc(NC(=S)NCc2ccc3[nH]c4c(c3c2)CCCC4)c1,-3.36%
20,Cc1ccc2c(c1)C1CN(C)CCC1N2S(=O)(=O)c1cccc(F)c1 (stereo unspecified),-54.7% (active)
21,OCCNc1nc(Nc2ccc(Cl)c(Cl)c2)nc2ccccc12,-28.2%
22,CCOc1ccc(CCN2C(=S)N([C@@H](CC(C)C)CN3CCC[C@@H]3CN3C(=S)NC[C@@H]3Cc3ccc(O)cc3)C[C@@H]2CC(C)C)cc1,21.8%
23,Cc1ccc(CS(=O)(=O)c2ncc(Cl)c(C(=O)Nc3nnc(C)s3)n2)cc1,-73.5% (active)
24,Cc1cccc(NC(=O)c2nc(S(=O)(=O)Cc3ccccc3)ncc2Cl)c1,-1.08%
25,Cc1ccccc1OS(=O)(=O)c1cccc([N+](=O)[O-])c1,-14.2%
26,O=C(NC1=NCCS1)c1ccc(Cl)s1,-77% (active)
